SMN2 splice enh: increases expression of the SMN2 splice variant | AID 1458 | 210,000 compounds, 2.8% hits | Potency, µM (doses to about 46.1 µM), most hits filed as activators | HEK293 SMN2-luciferase splicing reporter, luminescence, 30-36 h; note: nearly all actives have a fitted effect of over 55% in size
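HEK293 cells carry an SMN2 minigene-luciferase reporter in which exon 7 inclusion puts luciferase in frame. Cells were seeded at 2000 cells/well, attached for 10-12 hours, then exposed to compounds for 30-36 hours at 37C before ONE-Glo luminescence.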
KinaseGlo FLuc: counter-screen: inhibitors of Kinase-Glo firefly luciferase. Q27757. Kinase-Glo luciferase, ATP luminescence, 8 min. Potency, µM (series often up to 38.3 µM), most hits filed as inhibitors. 200,000 compounds, 0.28% hits; note: nearly all actives have a fitted effect of over 60% in size
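Compound is pinned into ATP-containing buffer (10 uM ATP, imidazole pH 7.2, 7 mM MgCl2). Kinase-Glo luciferase reagent is then added. Light output is recorded following an 8-min room-temperature incubation.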
NPC1 prom act: activators of NPC1 promoter. 320,000 compounds, 2.4% hits. Huh7 NPC1 promoter luciferase reporter, 24 h. Potency, µM (series often up to 9.22 µM), hits mostly activators; note: nearly all actives have a fitted effect of over 60% in size
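Luciferase expression driven by the NPC1 promoter was measured in stably transfected Huh7 cells after a 24 h compound incubation, using a luciferase reagent and a luminescence read.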
ELG1 genotoxic: genotoxicity induction in ELG1-luciferase HEK293T cells; HEK293T ELG1-luciferase reporter, luminescence, 16 h; Potency, µM (titrated, usually from 46 µM), actives largely listed as activators; 330,000 compounds, 1.3% hits; note: nearly all actives have a fitted effect of over 60% in size
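HEK293T cells expressing luciferase-tagged ELG1 were treated with compound or DMSO for 16 hr at 37°C. Luciferase activity was then read after 30 min with ONE-Glo at room temperature; rising signal flags genetic stress.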
FLuc counter: counter-screen for miR-21 project: firefly luciferase inhibitors or activators; 360,000 compounds, 6.9% hits; purified FLuc, Km substrates, luminescence inhibition; P08659; Potency, µM (doses to about 57.5 µM), hits mostly inhibitors; note: nearly all actives have a fitted effect of over 55% in size
Target sequence (P08659 whole entry, looked up): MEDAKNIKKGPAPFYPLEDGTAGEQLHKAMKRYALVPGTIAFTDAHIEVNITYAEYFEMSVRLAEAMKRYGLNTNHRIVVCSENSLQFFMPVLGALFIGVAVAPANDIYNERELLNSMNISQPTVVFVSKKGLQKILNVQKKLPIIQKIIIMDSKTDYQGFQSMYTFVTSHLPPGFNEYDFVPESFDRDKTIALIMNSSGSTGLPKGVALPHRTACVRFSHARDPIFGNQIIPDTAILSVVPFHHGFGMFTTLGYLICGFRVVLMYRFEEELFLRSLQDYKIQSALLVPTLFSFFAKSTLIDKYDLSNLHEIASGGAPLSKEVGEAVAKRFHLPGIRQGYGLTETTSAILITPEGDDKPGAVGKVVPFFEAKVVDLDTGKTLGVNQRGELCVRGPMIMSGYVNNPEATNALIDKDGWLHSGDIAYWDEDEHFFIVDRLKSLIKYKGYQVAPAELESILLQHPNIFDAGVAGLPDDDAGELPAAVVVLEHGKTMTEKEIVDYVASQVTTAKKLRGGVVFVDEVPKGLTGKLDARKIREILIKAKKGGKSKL
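Purified P. pyralis luciferase (10nM final) with 10uM D-luciferin and 10uM ATP (Km levels) in 50mM Tris acetate pH 7.5, 10mM Mg acetate, 0.01% Tween-20, 0.05% BSA; qHTS 6-point titration, ~60 µM downward; luminescence read.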
Rab9 prom act: Rab9 promoter activation; Huh7 Rab9 promoter-luciferase reporter, luminescence, 24 h; Potency, µM (top dose mostly 9.22 µM), usual class: activators; 320,000 compounds, 2.8% hits; AID 485297; note: nearly all actives have a fitted effect of over 60% in size
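Stable Rab9-luc Huh7, 1500 cells/well, 2 h settle; cmpd in DMSO, 24 h, 37 °C/5% CO2; luciferase reagent 10 min RT; luminescence.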
Of the large screens only hits and unclear results are named; the others gave an inactive call. Compounds with a hit are over-represented: about 7.5% of the library has one in this group of screens. Calls come from the whole dose curve; as a rule, active = well fitted curve in the direction sought with a large enough effect; inconclusive = small, poorly fitted or top-dose-only effect, or another doubt; inactive = no such curve, though single readings can be large; an effect the other way counts as inactive or inconclusive.

O=C(O)CCC(=O)c1ccc2ccc3cccc4ccc1c2c34	FLuc counter 21.3µM
Brc1ccccc1/C=N/Nc1ccccn1	SMN2 splice enh inconclusive, ELG1 genotoxic inconclusive, FLuc counter inconclusive
Cc1ccc(-c2nc3cc(Cl)ccc3o2)cc1NC(=O)c1cc([N+](=O)[O-])ccc1N1CCOCC1	FLuc counter inconclusive (no result: KinaseGlo FLuc, NPC1 prom act, ELG1 genotoxic, Rab9 prom act)
O=C(Cn1c(=O)n(Cc2nc(-c3ccccc3)no2)c(=O)c2cc3c(cc21)OCO3)Nc1ccc(Cl)cc1	none (no result: SMN2 splice enh, KinaseGlo FLuc, NPC1 prom act, ELG1 genotoxic, Rab9 prom act)
NC(=O)C1CCN(c2csc3ccc(F)cc3c2=O)CC1	none (no result: SMN2 splice enh, KinaseGlo FLuc, NPC1 prom act, ELG1 genotoxic, Rab9 prom act)
Cc1ccc2cc3c(nc2c1)N(Cc1ccco1)CC3	ELG1 genotoxic inconclusive, FLuc counter 19µM
Cc1ccc(C(=O)Oc2ccc(/C=C3\C(=N)N4N=C(N5CCOCC5)SC4=NC3=O)cc2)cc1	NPC1 prom act inconclusive, ELG1 genotoxic 23.1µM, FLuc counter inconclusive, Rab9 prom act inconclusive (no result: SMN2 splice enh, KinaseGlo FLuc)
Cc1cc(Cl)c2oc(C(=O)N(C)Cc3cc(C)[nH]n3)c(C)c2c1	none (no result: SMN2 splice enh, KinaseGlo FLuc)
Cc1cc(C)n2nc(C(=O)N/N=C/c3cn(C)nc3C)nc2n1	none (no result: SMN2 splice enh, KinaseGlo FLuc)
C=C(C)CSc1nnc2n(N)c(=O)c3ccccc3n12	ELG1 genotoxic inconclusive, FLuc counter 17µM, Rab9 prom act inconclusive
CCOc1ccc(NC(=O)CSc2nc(NS(=O)(=O)c3ccc(C)cc3)cc(=O)[nH]2)cc1	FLuc counter 21µM (no result: SMN2 splice enh, KinaseGlo FLuc)
COc1ccc(N=NC2C(=O)N(c3ccccc3)N=C2C)cc1 (stereo not given)	FLuc counter 19µM (no result: SMN2 splice enh, KinaseGlo FLuc)
Cc1c2cn[nH]c(=O)c2c(C)n1-c1ccccc1	FLuc counter 6µM (no result: SMN2 splice enh, KinaseGlo FLuc)
Nc1ccc(-c2nc3ccc(N)cc3[nH]2)cc1	SMN2 splice enh inconclusive, NPC1 prom act inconclusive, FLuc counter 15µM, Rab9 prom act inconclusive
c1ccc(CCCNc2ncnc3nc[nH]c23)cc1	none
CSc1nc(N)n2nc(-c3ccccc3)cc2n1	NPC1 prom act 2µM, ELG1 genotoxic 10µM, FLuc counter 3.4µM, Rab9 prom act 2.2µM (no result: SMN2 splice enh, KinaseGlo FLuc)
O=C(Nc1sc2c(c1C(=O)NCc1ccco1)CCCC2)c1ccc2c(c1)OCO2	SMN2 splice enh inconclusive, ELG1 genotoxic 10µM, FLuc counter 12µM, Rab9 prom act inconclusive
COc1cccc(C(=O)/C=C/c2ccc(OCC#N)c(OC)c2)c1	FLuc counter inconclusive
COc1ccc(NC(=O)Nc2ccc3c(c2)OCO3)c(C)c1	NPC1 prom act inconclusive, ELG1 genotoxic inconclusive, Rab9 prom act inconclusive (no result: SMN2 splice enh, KinaseGlo FLuc)
COc1ccc(CSC2=C(C#N)C(=O)NC3(CCCCC3)S2)cc1	none (no result: NPC1 prom act, ELG1 genotoxic, FLuc counter, Rab9 prom act)
O=C(COCc1cc(-c2ccc3c(c2)OCO3)on1)N1CCN(c2ccccc2)CC1	FLuc counter inconclusive (no result: SMN2 splice enh, KinaseGlo FLuc)
CC(C)(C)c1csc(NC(=O)c2cccnc2)n1	FLuc counter inconclusive (no result: SMN2 splice enh, KinaseGlo FLuc)
Cc1cc2nc(-c3cccc(NC(=O)C(C)C)c3C)oc2cc1C	FLuc counter 0.48µM (no result: SMN2 splice enh, KinaseGlo FLuc, NPC1 prom act, ELG1 genotoxic, Rab9 prom act)
Cc1ccc(N2C(=O)CSC23C(=O)N(CC(=O)Nc2ccc(C)cc2C)c2ccccc23)cc1 (stereo not given)	none (no result: SMN2 splice enh, KinaseGlo FLuc, NPC1 prom act, ELG1 genotoxic, Rab9 prom act)
O=C(CCNC(=O)c1ccc([N+](=O)[O-])cc1)NCc1ccco1	none (no result: SMN2 splice enh, KinaseGlo FLuc)
O=C(O)CC1S/C(=N/N=C/C=C/c2ccccc2[N+](=O)[O-])NC1=O (stereo not given)	none
CC(C)(C)c1csc(NC(=O)c2cccs2)n1	NPC1 prom act 3.2µM, ELG1 genotoxic inconclusive, FLuc counter 11µM, Rab9 prom act 3.5µM (no result: SMN2 splice enh)
COc1cccc(C(=O)NCC(c2ccc(N(C)C)cc2)N2CCOCC2)c1OC (stereo not given)	none (no result: SMN2 splice enh, KinaseGlo FLuc, NPC1 prom act, ELG1 genotoxic, Rab9 prom act)
O=C(NCc1ccccc1)C(c1ccco1)N(C(=O)c1ccccn1)c1ccccc1 (stereo not given)	none (no result: SMN2 splice enh, KinaseGlo FLuc)
Cc1c(Cl)cccc1NC(=O)c1oc2ccc(S(=O)(=O)N3CCCCCC3)cc2c1C	none (no result: SMN2 splice enh, KinaseGlo FLuc, NPC1 prom act, ELG1 genotoxic, Rab9 prom act)
CCc1nnc(N/N=C/c2ccccc2F)n1N	none
Oc1ccc(-c2nnc(SCC3CCCCC3)o2)cc1	SMN2 splice enh inconclusive, NPC1 prom act 3.2µM, ELG1 genotoxic inconclusive, FLuc counter 15µM, Rab9 prom act 2.8µM
CCc1cccc(C)c1NC(=O)C(CC)n1ncn2c(cc3cc(C)ccc32)c1=O (stereo not given)	none (no result: KinaseGlo FLuc, NPC1 prom act, ELG1 genotoxic, Rab9 prom act)

Screening results (PubChem BioAssay)
